The text below walks through data of PubChem BioAssay (NCI).

Compounds without any hit were thinned out: in the full panel of roughly 83,000, 20% have a hit.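 48-hour exposure, single concentration, 96-well plates; percent growth endpoint where 0 means no net growth. Active: below 10.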 A number with no mark means an inactive call. Activity calls are given as the source filed them.

The assay deals with UACC-62 melanoma. Put plainly: NCI-60 one-dose screen, 48 h (100 = growth as untreated, 0 = no growth, -100 = all killed). The conditions noted are these: 10 µM. The procedure:
Growth inhibition of the UACC-62 human tumor cell line is measured as a screen for anti-cancer activity. Cells are grown in 96 well plates and exposed to the test compound for 48 hours. Compounds are tested at a single concentration, which is 10^-5 M for most compounds. The reported endpoint is percent growth (GI% or GIPRCNT), where numbers from 0 - 100% represent growth inhibition, and numbers from -100% - 0 represent cell death. For example, a value of 40 represents 60% growth inhibition. A value of 0 means no net growth occurred over the course of the experiment. A value of -40 indicates 40% of cells at the beginning of the experiment died by the end of the experiment. A value of -100 means all cells are dead at the end of the experiment.
NCI-60 Human Tumor Cell Lines Screen was performed using the standard one-dose NCI protocol, which is described in more detail at https://dtp.cancer.gov/discovery_development/nci-60/default.htm.
Compounds with GIPRCNT values below 10 were considered active. Activity score was based on GIPRCNT using the following formula: […]
Score is 0 for GIPRCNT values of 100 or above, 50 for GIPRCNT values of 0, and 100 for GIPRCNT values of -100.
As for `O=C(CCCCCCC(=O)Nc1ccccc1)NO`, the growth was -42.8% (active).
On to `COc1cc(/C=C/c2cc(/C=C/c3ccc(O)c(OC)c3)[nH]c(=O)n2)ccc1O`, for which the growth was 63.3%.
The result for `O=[N+]([O-])c1ccc(NCSc2ccc(Cl)cc2)cc1` reads 77.8%; that for `COc1ccc(CCN2CCC(Nc3nc4ccccc4n3Cc3ccc(F)cc3)CC2)cc1`, -85.6% (active); that for `Cc1cc(SCc2ccccc2)nc(N)n1`, 87.5%.
For `CN1CCc2c(sc3nc4n(-c5ccc(Cl)cc5)cnn4c(=O)c23)C1`, the growth is 102%.
As to `CCOC(=O)c1sc2ncnc(Nc3ccc(NC(=O)Nc4ccc(Cl)cc4)cc3)c2c1C`, the growth was 78.8%.
For the compound `COc1ccc(-c2onc(N)c2-c2cc(OC)c3c(c2)OCO3)cc1`, the growth is 42.7%.
As to `COc1ccc(-c2nn(-c3cccc(Cl)c3)cc2-c2cc(-c3ccccc3)nc(N)n2)cc1`, the growth was 74.3%.
The result for `Cc1ccc(C2NC(=S)N3C(c4ccc(C)cc4)NC(=S)N23)cc1` (stereo not given) reads 34.6%; that for `CO[C@H]1CC(O[C@@H]2/C(C)=C/C[C@@H]3C[C@@H](C[C@]4(C=C[C@H](C)[C@@H](C5CCCCC5)O4)O3)OC(=O)[C@@H]3C=C(C)[C@@H](O)[C@H]4OC/C(=C\C=C\[C@@H]2C)[C@]43O)O[C@@H](C)C1O[C@H]1C[C@H](OC)[C@@H](O)[C@H](C)O1` (stereo not given in full), -78.1% (active); that for `O=C(CCl)Oc1ccc(OC(=O)CCl)cc1`, 85%.
`CCOC(=O)c1cc(C(=O)c2cc(OC)c(OC)c(OC)c2)n2nc(C)ccc12`: the growth is 59%.
With `COc1cc(C(=O)/C=C/c2c[nH]c3ccccc23)cc(OC)c1OC` the figure was 30.6%; with `O=C1NC(=O)c2c(CCCSc3nc4ccccc4c(=O)n3CCc3ccccc3)cccc21`, 90%; with `Cc1n[nH]c(C)c1N=Nc1cccc2c1C(=O)c1ccccc1C2=O`, 89.5%.
For `COc1cc(-c2ccc(N=Nc3ccc4c(S(=O)(=O)O)ccc(N)c4c3O)c(OC)c2)ccc1N=Nc1ccc2c(S(=O)(=O)O)ccc(N)c2c1O`, the growth is 111%.
As to `CC(C)(C)c1ccc(S(=O)(=O)N[C@H]2CC[C@H]3[C@@H]4CCc5cc(O)c([N+](=O)[O-])cc5[C@H]4CC[C@]23C)cc1`, the growth was 84.2%.
With `COc1ccc2nc3cc(Cl)ccc3c(N)c2c1`, the growth is -96.4% (active).
Consider `COc1cc(-c2nn(-c3cccc(NC(=O)CCN4CCN(c5ccccc5)CC4)c3)cc2-c2ccncc2)ccc1Cl`, for which the growth is 26.6%.
With `CCCCC/C=C/C/C=C/CCCCCCCC1=NC(C)(C)CN1C(C)C` the figure was 15.1%.
On to `CC(C)CCN(CCC(C)C)CC(=O)Nc1ccc(S(=O)(=O)c2ccc(NC(=O)CN(CCC(C)C)CCC(C)C)cc2)cc1`, for which the growth was 29.7%.
With `COc1ccc2c(c1)C(=O)/C(=C/c1cccc(OCC(=O)c3ccc([N+](=O)[O-])cc3)c1)CO2` the figure was 46.7%; with `O=C(CC(CC(=O)c1ccccc1)c1ccccc1O)c1ccccc1`, 81.5%; with `CN(C)CCCOc1ccc(OCCCN(C)C)c2c1C(=O)c1ccccc1C2=O`, -46.4% (active).
For `COc1ccccc1-n1c(-c2sc(NC(C)=O)nc2C)n[nH]c1=S`, the growth is 98.5%.
For `Clc1ccc(C2=NN=C3C(Cc4ccccc4)=Nc4ccccc4N3C2)cc1`, the growth was 79.6%.
With `Cc1ccc(C(=O)/C=C/c2ccccc2)s1` the figure was 97.4%.
Turning to `Cc1ccc(Cl)cc1NC(=O)CCl`, the growth is 66.3%.
Turning to `COc1cc(-c2csc(NC(=O)Nc3cc(C(F)(F)F)cc(C(F)(F)F)c3)n2)cc(OC)c1OC`, the growth was 18.7%.
Turning to `COc1cc2c(cc1NC(=O)C(F)(F)F)-c1ccc(NC(=O)C(F)(F)F)cc1C2`, the growth was 92%.
Turning to `C=C(NC(=O)C(=C)NC(=O)c1csc(C2=NC3c4csc(n4)C4NC(=O)c5csc(n5)C(C(C)(O)C(C)O)NC(=O)C5CSC(=N5)C(=CC)NC(=O)C(C(C)O)NC(=O)c5csc(n5)C3(CC2)NC(=O)C(C)NC(=O)C(=C)NC(=O)C(C)NC(=O)C(C(C)CC)NC2C=Cc3c(C(C)O)cc(nc3C2O)C(=O)OC4C)n1)C(N)=O` (stereo not given), the growth was -17% (active).
For `CC(=O)OC/C=C(/C)C[P+](c1ccccc1)(c1ccccc1)c1ccccc1`, the growth is 47.6%.
`COc1ccc(C2=Cn3c(CCC(=O)c4nc5ccccc5[nH]4)nnc3SC2)cc1`: the growth is 106%.
As to `O=C(CNc1nnc(-c2cccnc2SCc2ccccc2)s1)Nc1nc(Cl)cc(Cl)n1`, the growth is 108%.
With `CCOC(=O)c1cc(C(=O)c2ccc(OC)c(OC)c2)n2ccncc12`, the growth was 94%.
The result for `Cc1ccc(C2=NN(c3ccc(S(C)(=O)=O)cc3)C(=O)CC2)cc1` reads 42.9%.
Turning to `Cc1cc(O)ccc1C1=NN(c2ccc(S(C)(=O)=O)cc2)C(=O)CC1`, the growth was 52.9%.
Take `NC1=CC(=O)C(=O)c2cccnc21`: the growth was 88.3%.
`COc1ccc(-c2cc(-c3ccc(Cl)cc3)nc(SCCCC(=O)NO)n2)cc1OC`: the growth is -60.1% (active).
